PubChem BioAssay AID504725 (Broad Institute, 2011)
Measured potencies and affinities stand elsewhere. Active and inactive are the calls of the source. No rule for the calls is given here.

target: KSHV LANA C-terminal domain (residues 932-1162) binding to LBS DNA (UniProt O40947); assay: inhibitors of C-LANA binding to LBS DNA, dose response, biochemical, fluorescence polarization, cherry-picked samples (AID 504725); conditions: MBP-C-LANA / FAM-LBS DNA fluorescence polarization, percent change from plate compound-well median; series mostly up to 35 µM

outcome, inactive:
COc1ccc(C2(CNC(=O)CCC(=O)O)CCCC2)cc1OC
O=C(CN1C(=O)NC2(CCCC2)C1=O)Nc1ccccc1-c1ccccc1
COc1ccc(OC2CCN(S(=O)(=O)c3ccc(OC)cc3)CC2)cc1
Cc1c(Cl)cccc1NS(=O)(=O)c1ccc2c(c1)C1C=CCC1C(c1ccc(C(=O)O)cc1)N2 (stereo not drawn)
COc1ccc(C)cc1NC(=O)C(OC(=O)c1cnccn1)c1ccccc1 (stereo not drawn)
Cc1ccc(/C=C/S(=O)(=O)N2CCC(C(=O)O)CC2)cc1
CC(=O)N/C(=N\OCc1ccc(Br)cc1)c1nonc1NC(C)=O
O=C1c2cccc3c(N4CCCCC4)ccc(c23)C(=O)N1c1cccc(O)c1
Cc1ccc(CSc2ncnc3onc(C)c23)cc1
O=C(O)c1ccccc1NS(=O)(=O)c1ccc(N/N=C/c2ccc(O)c(O)c2)c([N+](=O)[O-])c1
O=C(CSc1cccc2cccnc12)N/N=C/c1ccc(O)cc1
COc1ccc(C(C)=O)cc1CN(C)C
CC(C)=C1C2C=CC1C(C(=O)Nc1cc(C)ccc1C)C2C(=O)O (stereo not drawn)
CC(C)CN(C(=O)CSc1nncn1C)C1CCS(=O)(=O)C1 (stereo not drawn)
O=C(O)C1(c2ccccc2)CCN(S(=O)(=O)c2ccc(Cl)s2)CC1
Cc1ccc(NC(=O)c2ccc(Cl)c(S(=O)(=O)N3CCc4ccccc43)c2)nc1
Cc1ccc(S(=O)(=O)Nc2ccc(Br)cc2C(NCC(=O)O)c2ccccc2)cc1 (stereo not drawn)
COC(=O)c1ccc(OCC(O)CN2CCC(C)CC2)cc1 (stereo not drawn)
